# Bm FixLJ act: activators of Burkholderia fixLJ two-component system. B. multivorans fixK-promoter GFP reporter, 18 h; active compounds read high. z-score (no concentration beside the values). 0.3% of 29,000 active;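 active means replicate mean overnight rise in green fluorescent reporter signal, 3 or more SD over negative controls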
# Numbers without * were called inactive. This excerpt belongs to a sample that is enriched for hits.
SMILES,Bm FixLJ act
C[C@@H]1O[C@@H](O[C@H]2C[C@@H](O)[C@]3(CO)C4C(CC[C@]3(O)C2)[C@@]2(O)CC[C@H](C3=CC(=O)OC3)[C@@]2(C)C[C@H]4O)[C@H](O)[C@H](O)[C@H]1O (stereo partly drawn),0.49
COc1cccc(-n2c(/C=C\c3ccc(Cl)cc3)nc3ccccc3c2=O)c1,0.01
Cc1ccccc1-n1c(/C=C/c2c(C)[nH]c3ccccc23)nc2ccccc2c1=O,-0.55
COc1ccc(C2CN(C(=O)c3cc(C)nn3C)C3C4CCN(CC4)C23)cc1 (stereo not drawn),-1.07
Cc1ccccc1-n1c(/C=C/c2ccc(N(C)C)cc2)nc2ccccc2c1=O,21.1*

# Bioassay records as filed in PubChem BioAssay.
